Measurements: PubChem BioAssay AID1789 (The Scripps Research Institute Molecular Screening Center, 2009)
The whole screen tested about 290,000 compounds, of which about 2,700 (0.93%) were called active.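 Rule for the calls: active = inhibition above the screen-wide mean plus 3 SD, computed separately per campaign (cut at about 16% in these data); inactive = the rest.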 The entries come from a sample that favours actives as a whole.

tested on: Heat shock protein HSP 90 (rabbit reticulocyte lysate; luciferase refolding); assay: HSP90 inhibitors, primary screen, cell lysate, luminescence (AID 1789); conditions: 3 h, at 5.6 µM, stronger effect = higher value;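 note: 0% = DMSO wells and 100% = 60 µM geldanamycin wells; inhibitors lower the luminescence because luciferase stays unfolded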

SMILES	inhibition
Cc1nn(Cc2ccccc2)c(Cl)c1C(=O)OC1CCOC1=O (stereo not drawn)	-0.01% (inactive)
COc1ccc(/C(C)=N\NC(=O)c2ccc(-c3ccccc3)cc2)c(F)c1	-2.33% (inactive)
COc1ccc(NC(=S)N2N=CCC2c2ccccc2)cc1 (stereo not drawn)	16.8% (active)
O=C(COc1ccc2ccc(=O)oc2c1)NCC(O)c1ccccc1 (stereo not drawn)	-3.81% (inactive)
O=S(=O)(Cc1cc(Cl)nc(-c2cccnc2)n1)c1ccccc1	-1.01% (inactive)
Cc1cc(C)cc(NC(=O)NC2CCCCCCC2)c1	-3.82% (inactive)
CSc1ccccc1NC(=O)c1cc(Cl)sc1Cl	2.29% (inactive)
COc1ccc(NC(=O)/C(C#N)=C\c2cc(OC)c(OCc3ccc(C(=O)O)cc3)cc2Br)cc1	-2.4% (inactive)
O=C(Nc1ncc2c(n1)CC(c1ccco1)CC2=O)c1ccc(Cl)cc1 (stereo not drawn)	1.31% (inactive)
O=C(O)c1ccc(/C=N/Nc2nc(N3CCCCC3)nc(N3CCCCC3)n2)cc1	1.51% (inactive)
O=C(Nc1ccc2c(c1)OCCO2)C1CCCN(c2ncccn2)C1 (stereo not drawn)	16.9% (active)
Fc1ccccc1/C=C1\CCCC2=C1Nc1ncnn1C2c1ccccc1F (stereo not drawn)	5.24% (inactive)
C=CCn1c(C)cc(C2=NNC(=NCC)SC2)c1C	44.5% (active)
Clc1ccc2nc(CSc3ccccc3)cn2c1	25.5% (active)
CC(C)C[C@H](NC(=O)C1CC(=O)N(c2ccc3c(c2)OCCO3)C1)C(=O)NC1CCCC1 (stereo partly drawn)	-1.77% (inactive)
CN1CCN(S(=O)(=O)c2cccc(C(=O)O)c2)CC1	-1.11% (inactive)
CCN(CC)CCNc1nc(-c2ccc(OC(F)F)cc2)c(C)s1	1.64% (inactive)
CN(C)c1ccc(-n2cccc2/C=C2/SC(=Nc3ccc(F)cc3)NC2=O)cc1	-2.27% (inactive)
COc1ccc(-c2cc(C(=O)N3CCN(c4ccc(F)cc4)CC3)no2)cc1	-0.04% (inactive)
COc1ccc(CNC(=O)CCN2C(=O)c3ccccc3C2=O)cc1	3.06% (inactive)
O=C(CC(n1cncn1)C(Cl)(Cl)Cl)c1ccc([N+](=O)[O-])cc1 (stereo not drawn)	-0.82% (inactive)
N#Cc1ccccc1S(=O)(=O)N1CCN(C(=O)c2cc(-c3ccccc3)nn2-c2ccccc2)CC1	4.37% (inactive)
C=CCOc1c(Br)cc(/C=N\n2nnnc2N)cc1OC	6.06% (inactive)
CC(CC(=O)Nc1ccc(F)cc1F)S(=O)(=O)c1ccc2c(c1)NC(=O)CO2 (stereo not drawn)	-2.21% (inactive)
O=C(N/N=C/c1ccoc1)c1ccc(Cl)cc1Cl	-0.55% (inactive)

SMILES	inhibition
COc1ccc(-c2onc3ccc(C(C)=O)cc23)cc1	3.03% (inactive)
CC(OC(=O)c1ccc2noc(-c3ccccc3)c2c1)C(N)=O (stereo not drawn)	26.5% (active)
Cc1cc(C)nc(N2CCC(C(=O)Nc3ccc4c(c3)OCCO4)CC2)n1	0.65% (inactive)
COc1ccc(CC(=O)N/N=C(\C)c2ccccn2)cc1	2.53% (inactive)
CCc1ccccc1OCC(=O)Nc1ccc2c(c1)OCCO2	-5.09% (inactive)
CCOc1ccc(N/C=C/C(=O)c2cc(OC)c(OC)c(OC)c2)cc1	-0.12% (inactive)
O=C(Nc1cccnc1)c1noc2c1CCCCC2	39.9% (active)
COc1ccc(/C=N/Nc2nc3ccccc3c(=O)[nH]2)cc1	0.73% (inactive)
CCc1nc(SCC(=O)Nc2ccccc2OC)n[nH]1	37.9% (active)
COC(=O)C1=C(O)/C(=C/c2ccc(OCC(=O)Nc3ccccc3)cc2)N=C1C	3.09% (inactive)
O=C1CSC(c2ccccc2)N1c1nc(-c2ccc(Cl)cc2Cl)cs1 (stereo not drawn)	-0.17% (inactive)
CC1CCCCN1CCCNc1ccc(C(CC(N)=O)NC(=O)c2ccccc2)cc1[N+](=O)[O-] (stereo not drawn)	-2.66% (inactive)
CCOc1ccc(OCc2ccc(C(=O)N(C)c3ccccc3)o2)cc1	23% (active)
c1ccc(-c2noc(-c3cccs3)n2)nc1	21.2% (active)
CCn1c(CC(=O)Nc2ccccc2C)nnc1SCC(=O)NC1=NCCS1	3.37% (inactive)
COc1ccc(C(C(=O)NC2CCCC2)N(CCCO)C(=O)Cn2nnc(-c3ccc(C)o3)n2)cc1 (stereo not drawn)	-2.61% (inactive)
Cc1cccc(CCNC(=O)Cn2ncc3c([nH]c4ccc(C)cc43)c2=O)c1	20.9% (active)
COCCC(=O)N1CCC(Oc2ccc(C(=O)NCc3ccon3)cc2)CC1	-1.71% (inactive)
Cc1ccc(-n2cc3ccc([N+](=O)[O-])cc3n2)cc1	9.46% (inactive)
COc1ccc(OCc2cc(C(=O)NCC3(C)COC3)no2)c(Cl)c1	-3.93% (inactive)
COc1ccc(Cl)cc1NC(=O)c1cccc(N2C(=O)C3CC=CCC3C2=O)c1 (stereo not drawn)	-3.52% (inactive)
Cc1sc2nc(CSCC(=O)Nc3c(Cl)cccc3Cl)[nH]c(=O)c2c1C	35.8% (active)
Cc1ccc(S(=O)(=O)N(CCCN(C)C)Cc2ccc3c(c2)OCO3)cc1	-1.45% (inactive)
CCOC(=O)Cn1c(=O)n(Cc2ccc(OC)cc2)c(=O)c2cccnc21	-2.48% (inactive)
N#C[C@]1(S(=O)(=O)c2ccccc2)C[C@@H]2ON=C(c3cccc(Br)c3)[C@@H]2C1	0.82% (inactive)

SMILES	inhibition
Cc1ccc2cc(/C=N/Nc3ccc(C(=O)O)cc3)c(Cl)nc2c1	1.97% (inactive)
COc1ccccc1Cc1nc(-c2ccc(C)cc2)no1	3.61% (inactive)
CCCN1C2CCCC1CC(NC(=O)NC13CC4CC(CC(C4)C1)C3)C2 (stereo not drawn)	2.81% (inactive)
C#CCOc1ccc(/C=C2/C(=O)ON=C2C)cc1OCC	1.13% (inactive)
O=C(Nc1ccc(CN2CCOCC2)cc1)c1cc(Cl)ccc1Cl	-0.42% (inactive)
CCCCOCCCNC(=O)c1ccccc1OCC	29.5% (active)
Cc1c(C(=O)N/N=C/c2ccccc2)[nH]c2c([N+](=O)[O-])cccc12	3.21% (inactive)
CC1CN(C(=S)SCC(=O)c2ccccc2)CC(C)O1 (stereo not drawn)	1.9% (inactive)
COc1ccc(Cl)cc1NC(=O)Cn1nc(-c2ccc(C)cc2)n(C)c1=S	17.9% (active)
C/C(=N\NC(=S)NC1CCCCC1)c1ccc(C)o1	19.9% (active)
O=C(O)CCC(=O)Nc1ccc(OCC2CCCO2)cc1 (stereo not drawn)	1.1% (inactive)
CC1CCN(CC(O)COc2ccc(C(=O)c3ccccc3)cc2)CC1 (stereo not drawn)	-4.35% (inactive)
COc1ccccc1C(=O)Nc1cccc(C(=O)N2CCOCC2)c1	-1.04% (inactive)
NC(=NC(=O)c1ccccc1)N1CCOCC1	-2.45% (inactive)
Oc1ccc(-c2onc3ccc(Cl)cc23)cc1	-0.76% (inactive)
Cc1nc2cc(NC(=O)NC3CC3)ccc2n1C	-3.15% (inactive)
COc1cc(/C=C2/C(=O)NN(c3cccc(Cl)c3)C2=O)cc(Br)c1O	4.77% (inactive)
O=C(NC1=NCCS1)[C@H](Cc1ccccc1)N1C(=O)c2ccccc2C1=O	3.87% (inactive)
O=C(CN1CCN(c2ccccn2)CC1)N1CCc2ccccc21	2.52% (inactive)
COc1ccc(Cl)cc1C(=O)NCC#N	-11.2% (inactive)
CCn1c(=O)c(=O)[nH]c2c(=O)oc3ccc(S(=O)(=O)Nc4ccc(OC)cc4)cc3c21	1.48% (inactive)
COc1ccc(-c2cn3ccc(C)cc3n2)cc1	61.9% (active)
CCC1Oc2ccccc2N(CC(=O)NCCCN2CCN(CC)CC2)C1=O (stereo not drawn)	-0.16% (inactive)
CCOC(=O)N1CCN(C(=O)COCc2cc(-c3ccc4c(c3)OCO4)on2)CC1	-2.54% (inactive)
COCCNc1ccc(-c2n[nH]c(=O)c3ccccc23)cc1[N+](=O)[O-]	1.55% (inactive)

SMILES	inhibition
CN(Cc1ccccc1)C(=O)C1CCCN(c2ncnc3c2nc2n3CCCCC2)C1 (stereo not drawn)	-4.53% (inactive)
CC(NC(=O)COc1ccccc1)C(=O)NC1=NCCS1 (stereo not drawn)	-0.56% (inactive)
O=C(Cc1ccsc1)N1CCN(S(=O)(=O)c2cc(C(F)(F)F)cc(C(F)(F)F)c2)CC1	-2.85% (inactive)
COc1cccc(C(=O)N/N=C(\C)c2cccc(NC(=O)c3ccc(F)cc3)c2)c1OC	-0.84% (inactive)
COc1cc(/C=C(\C#N)c2nc3ccccc3[nH]2)ccc1O	-1.74% (inactive)
CCCS(=O)(=O)N1CCCC(C(=O)NCCN2CCCCC2C)C1 (stereo not drawn)	20.8% (active)
Cc1cccc(NC(=O)Nc2ccc3c(c2)OCO3)n1	-5.1% (inactive)
CCOC(=O)N1CCN(C(=O)C(=O)Nc2sc3c(c2C#N)CC(C)(C)OC3)CC1	-2.63% (inactive)
COc1ccc(CNC(=O)/C(C#N)=C/c2cccc(OC)c2OC)cc1	31.1% (active)
Cc1ccc(C(=O)CSc2ccccc2C(=O)O)cc1	23.8% (active)
O=C(O)c1ccc(N/N=C/c2ccc3ncccc3c2)cc1	16.2% (active)
O=C(CN1CCN(C(=O)C2CCCO2)CC1)Nc1c(Cl)cccc1Cl (stereo not drawn)	-1.9% (inactive)
COc1ccc(OC)c(NC(=O)c2ccc3c(c2)CCN3S(C)(=O)=O)c1	-4.49% (inactive)
C=CCN1CCN(C(=O)CCCc2ccccc2)CC1	39.7% (active)
COc1cccc2c(C)c(C(=O)O)[nH]c12	30.8% (active)
COc1ccc(Cc2nnc(NC(=O)c3ccc(OC)cc3OC)s2)cc1	-0.32% (inactive)
O=C(NC(=O)N1CCOCC1)c1ccccc1	0.55% (inactive)
Cc1cc(C)nc(SCC(=O)c2ccc(Cl)cc2)n1	-0.36% (inactive)
O=C(c1ccccc1)N1CCN(C(=O)N2CCCCC2)CC1	-0.28% (inactive)
Cc1ccc(-c2csc(N3CCN(c4cc5c(cc4Cl)nc(-c4ccncc4)n5CCOCCO)CC3)n2)cc1	0.37% (inactive)
Cc1ccc(-c2cc(N)on2)cc1	3.55% (inactive)
CCOc1ccc(N/C=C/C(=O)c2ccccc2)cc1	51% (active)
Brc1ccc(-c2nnc(-c3ccccc3)o2)o1	-0.79% (inactive)
